# KB-V1 MDR tox = KB-V1 MDR subline cytotoxicity; KB-V1 MDR cells viability, CellTiter-Glo, 72 h; Potency, µM (doses to about 46.1 µM), actives largely listed as cytotoxic; 400,000 compounds, 3.4% hits; AID 1347076; note: % is set by controls: 0 for no effect and ±100 for the full control effect; nearly all actives have a fitted effect of over 60% in size
#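 In this primary screen, KB-V1 cells overexpressing P-gp are incubated with library compounds (lowest to highest concentration) for 72 h at 37 degrees C before a luminescent ATP viability read.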
# MCF10A rerep = induces DNA re-replication in MCF 10a normal breast cells. MCF 10A DNA re-replication, Hoechst nuclear intensity, 48 h. Potency, µM (top dose mostly 46.1 µM), for inactives: at the highest dose activity, positive = re-replication, hits mostly activators. 350,000 compounds, 2.9% hits; note: % of control where 0% means no effect; nearly all actives have a fitted effect of over 50% in size
# HT1080 IDH1KD tx = HT-1080 IDH1 knockdown cell toxicity (counter line); HT-1080 IDH1 knockdown viability, ATP luminescence, 48 h; Potency, µM (titrated, usually from 46.1 µM), inactives show at the top dose activity, negative = toxicity, usual class: cytotoxic; 360,000 compounds, 2% hits;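 note: 0% = DMSO wells and -100% = cell-free medium wells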
#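 HT-1080-IDH1KD cells (IDH1 knocked down), 750/well in RPMI with 5% FBS, treated with compound 48 h at 37 degrees C. Viability by CellTiter-Glo luminescence, normalised to DMSO and no-cell wells; concentration-response curves classed.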
# SW480 rereplic = inducers of DNA re-replication in SW480 colon cancer cells; SW480 DNA re-replication, Hoechst DNA content imaging, 48 h; AID 624297; 340,000 compounds, 1.8% hits; Potency, µM (top dose mostly 46.1 µM), inactives show at the highest dose re-replication activation, usual class: activators; note: % of control where 0% means no effect; nearly all actives have a fitted effect of over 55% in size
#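 Compounds, transferred as 23 nL by pin tool, were incubated with cells for 48 hr; DNA content per nucleus was then quantified by Hoechst staining and fluorescence plate imaging.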
# HT1080-NT tox = kills 2HG-producing HT-1080-NT fibrosarcoma cells. HT-1080-NT fibrosarcoma viability, CellTiter-Glo ATP luminescence, 48 h. Potency, µM (titrated, usually from 46.1 µM), for inactives: top-dose activity, negative = less viability, most hits filed as cytotoxic. 360,000 compounds, 1.6% hits;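 note: NT is the 2HG producing partner of a matched IDH1 knockdown line; 0% = DMSO-treated cells and -100% = media-only wells without cells; nearly all actives have a fitted effect of over 55% in size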
#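 Viability of the 2HG-overproducing fibrosarcoma line after 48 hours of compound exposure at 37 degrees C was determined by luminescence with CellTiter-Glo, and concentration-effect curves were then fitted and categorized.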
# KB-3-1 cytotox = kills parental KB-3-1 adenocarcinoma cells; KB-3-1 viability, CellTiter-Glo ATP luminescence, 72 h; 400,000 compounds, 1.4% hits; Potency, µM (titrated, usually from 46.1 µM), actives largely listed as cytotoxic; note: % is set by controls: 0 for no effect and ±100 for the full control effect; nearly all actives have a fitted effect of over 60% in size
#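 Cytotoxicity in the drug-sensitive parental line KB-3-1 was scored as loss of CellTiter-Glo luminescence following 72 h incubation with compound. Values come from curve fitting of normalized concentration-response data.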
# * = called active by the depositor; i = inactive; ? = inconclusive; . = no result shown; [ ] = another dose, or the depositor's remark. The list is not random: actives were taken first. Their share in the collection is about 7.9%. Calls come from the whole dose curve; as a rule, active = well fitted curve in the direction sought with a large enough effect; inconclusive = small, poorly fitted or top-dose-only effect, or another doubt; inactive = no such curve, though single readings can be large; an effect the other way counts as inactive or inconclusive. Potency is the fitted concentration of half-maximal effect.
SMILES,KB-V1 MDR tox,MCF10A rerep,HT1080 IDH1KD tx,SW480 rereplic,HT1080-NT tox,KB-3-1 cytotox
Cc1cc(C)nc(SCc2ccc(C(=O)N/N=C/c3cccc(O)c3O)cc2)n1,?,?,2.3µM*,?,?,?
COc1nccnc1NS(=O)(=O)c1ccc(NC(=S)NC(=O)c2ccccc2F)cc1,i,-4%,-12%,-10%,-18%,i
C=C1CC2C(CCC3(C)C2CCC3(O)C(C)=O)C2(C)CCC(=O)C=C12 (stereo not given),21µM*,23µM*,-29%,-11%[9.22 µM],?,21µM*
Fc1ccc(-c2cc(-c3ccccc3)nc(-n3cccn3)n2)cc1,i,18µM*,-14%,3%,-15%,i
O=C1CC(Sc2nnc(-c3ccccc3)o2)C(=O)N1c1ccccc1 (stereo not given),i,5.8µM*,-6%,7.3µM*,-2%,i
Cc1ccc(S/C=C\C(=O)c2ccccc2)cc1,?,4.1µM*,13µM*,?,22µM*,i
COc1ccc(/C=C2/SC(=S)N(Cc3ccccc3)C2=O)cc1O,i,?,?,-2%,-27%,i
CN1C(=O)C(O)(CC(=O)/C=C/C=C/c2ccccc2)c2ccccc21 (stereo not given),i,0%,0%,-5%,9%,i
COc1cc(/C=C/C(=O)c2ccc(C)cc2)ccc1OCC#N,15µM*,?,21µM*,16µM*,?,?
O=C(c1ccccc1[N+](=O)[O-])N(CCc1ccccc1)Cc1ccccc1,i,13%,-5%,9%,-7%,i
CC1(CCOCc2ccccc2)NC(=O)NC1=O (stereo not given),i,-24%,9%,1%,10%,i
COc1ccc(CCNC(=O)C(C)n2nc(C)c3c(C)n(-c4ccc(C)cc4)nc3c2=O)c(OC)c1 (stereo not given),i,-1%,-25%,?,21µM*,i
O=c1ccc(-c2ccccc2)nn1Cc1ccc(Cl)cc1,i,-4%,-6%,-1%,-1%,i
Brc1ccc(OCc2ccccc2)c(CNCc2ccncc2)c1,16µM*,?,?,?,?,?
O=C(C1CCN(S(=O)(=O)c2ccccc2F)CC1)N1CCc2ccccc21,i,2%,18%,-12%,19%,i
CCCCC(=O)NC(=S)Nc1ccccc1N1CCCCC1,i,?,9%,?,9%,i
Cc1ccc(-n2cc(CNCCCN3CCCC3=O)c(-c3ccc(F)cc3)n2)cc1,i,14%,0%,?,-22%,i
Cc1nc(NC(=O)c2ccccc2)sc1-c1csc(NCc2ccccc2)n1,i,9%,-22%,0%,-23%,i
O=c1[nH]c2cc3c(cc2cc1C(c1nnnn1Cc1ccccc1)N1CCCCCC1)OCCO3 (stereo not given),?,?,-4%,21µM*,-19%,?
COc1cccc(CSc2nnnn2-c2ccc(O)cc2)c1,?,-34%,-17%,?,-4%,i
CCOc1ccc(S(=O)(=O)N2CCN(C(=O)c3cc4c(s3)CCCC4)CC2)cc1,3.3µM*,10%,-1%,8%,-3%,12µM*
O=C(Nc1nnc(SCc2ccc(Cl)cc2)s1)c1cnccn1,i,26%,-5%,2%,-6%,i
COc1ccccc1NC(=O)N1CCN(c2cccc(C(F)(F)F)c2)CC1,?,?,0%,-5%,11%,i

# Screens as filed in PubChem BioAssay.
